Assay outcomes deposited in PubChem by National Center for Advancing Translational Sciences (NCATS).
RECQ1 helicase: blocks DNA unwinding by human RECQ1; RECQ1 DNA unwinding, red fluorescence kinetic read; P46063; 240,000 compounds, 0.54% hits; Potency, µM (series often up to 57.3 µM), for inactives: top-dose activity, negative = inhibition, hits mostly inhibitors;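 further: plate controls were vehicle for no effect and no enzyme for full effect; nearly all actives have a fitted effect of over 30% in size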
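50 nM RECQ1T1 preincubated 15 min with compound in Tris pH 8.0 buffer with MgCl2, DTT, Tween-20 and 2.5 ug/ml poly(dI-dC); started with 200 nM TAMRA/BHQ-2 forked duplex and 2 mM ATP. Unwinding read as fluorescence (525/598 nm), two reads 2 h apart.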
BLM inh: blocks DNA unwinding by human BLM helicase; recombinant BLM DNA unwinding, fluorescence dequenching; Potency, µM (top dose mostly 56.1 µM), inactives show top-dose activity change, negative = inhibition, hits mostly inhibitors; 350,000 compounds, 0.2% hits;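 further: plate controls were vehicle for no effect and no enzyme for full effect; nearly all actives have a fitted effect of over 35% in size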
L3MBTL1 block: L3MBTL1 (human) inhibition; Potency, µM (top dose mostly 57.1 µM), inactives show at the top dose activity, negative = inhibition, actives largely listed as inhibitors; Q9Y468; 230,000 compounds, 0.66% hits; AlphaScreen L3MBTL1–H3K9me1 peptide binding; further: nearly all actives have a fitted effect of over 60% in size
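L3MBTL1 50 nM + b-AHA-H3(1-15)K9me1 75 nM, 30 min RT; compound added, 30 min RT; streptavidin donor/Ni-chelate acceptor beads 10 ug/mL each final, 30 min RT dark; AlphaScreen read.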
APEX1 inh: APE1 (human) endonuclease inhibition; Potency, µM (titrated, usually from 65.8 µM), for the others: at the top dose activity change, negative = inhibition, actives largely listed as inhibitors; 350,000 compounds, 0.35% hits; P27695; recombinant APE1, TAMRA/BHQ-2 abasic DNA cleavage fluorescence; AID 2517;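 further: plate controls were vehicle for no effect and reference inhibitor for full effect; nearly all actives have a fitted effect of over 55% in size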
Target sequence (P27695 whole entry, looked up): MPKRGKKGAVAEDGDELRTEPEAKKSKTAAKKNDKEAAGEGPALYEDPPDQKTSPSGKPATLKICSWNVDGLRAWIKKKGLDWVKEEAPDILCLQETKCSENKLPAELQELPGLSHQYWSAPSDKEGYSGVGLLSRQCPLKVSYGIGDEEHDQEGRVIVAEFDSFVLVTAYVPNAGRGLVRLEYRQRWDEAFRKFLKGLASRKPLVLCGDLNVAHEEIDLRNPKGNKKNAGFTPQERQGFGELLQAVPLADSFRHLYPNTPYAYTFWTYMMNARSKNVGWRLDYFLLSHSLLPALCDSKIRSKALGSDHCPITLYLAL
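APE1 at 0.75 nM final was preincubated with compound 15 min at room temperature, then 50 nM double-stranded THF abasic-site substrate (5'-TAMRA/3'-BHQ-2) was added. Fluorescence (ex 525/em 598 nm) was read kinetically; third-minus-first read gave activity.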
GoLoco inh red: blocks human Gai1 binding to RGS12 GoLoco peptide, red readout; P63096; Gai1:RGS12 GoLoco peptide FP, rhodamine, 10 min; Potency, µM (titrated, usually from 61.6 µM), without a hit: at the highest dose activity, negative = inhibition, hits mostly inhibitors; 230,000 compounds, 0.44% hits; AID 880; active means well fitted inhibition curve with a large enough effect, not every such curve was filed as active; inactive means no such curve, though single readings can be large or run the other way; further: nearly all actives have a fitted effect of over 30% in size
Target sequence (P63096 whole entry, looked up): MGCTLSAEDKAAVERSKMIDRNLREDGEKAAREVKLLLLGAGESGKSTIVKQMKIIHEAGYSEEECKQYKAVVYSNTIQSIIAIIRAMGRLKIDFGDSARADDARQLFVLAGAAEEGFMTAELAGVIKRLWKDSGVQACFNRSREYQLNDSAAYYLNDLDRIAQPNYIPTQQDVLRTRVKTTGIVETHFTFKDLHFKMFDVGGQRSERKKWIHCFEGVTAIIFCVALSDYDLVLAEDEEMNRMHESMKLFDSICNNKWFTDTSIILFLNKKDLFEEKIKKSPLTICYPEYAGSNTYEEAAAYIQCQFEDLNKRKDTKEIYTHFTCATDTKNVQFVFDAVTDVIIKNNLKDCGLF
KDM4E inh: blocks human JMJD2E demethylase activity | B2RXH2 | JMJD2E catalytic domain, FDH-coupled NADH fluorescence (FDH is formaldehyde dehydrogenase) | Potency, µM (titrated, usually from 57.1 µM), for the others: at the highest dose activity change, negative = inhibition, actives largely listed as inhibitors | 230,000 compounds, 1.6% hits; active means well fitted inhibition curve with a large enough effect, not every such curve was filed as active; inconclusive means small, poorly fitted or top-dose-only effect, or another doubt; inactive means no such curve, though single readings can be large or run the other way;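 further: 0% = wells with enzyme and -100% = buffer wells without enzyme; nearly all actives have a fitted effect of over 50% in size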
Active calls of the source: *; ! = not confirmed by another sample; [ ] = another dose, or the depositor's remark. The entries come from a sample that favours hits as a whole. Unless noted, the call rests on the fitted dose curve; in most records, active means well fitted curve in the direction sought with a large enough effect; inconclusive means small, poorly fitted or top-dose-only effect, or another doubt; inactive means no such curve, though single readings can be large; an effect the other way counts as inactive or inconclusive. Unless noted, on the % scale 0 is the no-effect control and ±100 the full control effect; potency means the concentration at half of the fitted maximal effect.

How did COCCn1c(SCc2nc3sc(C(=O)OC)c(C)c3c(=O)[nH]2)nc2ccccc21 do in these assays?
RECQ1 helicase: -4%; BLM inh: -5%; L3MBTL1 block: -6%; APEX1 inh: 0%; GoLoco inh red: 80%; KDM4E inh: -6%

How did COc1ccc(/C(C)=N/Nc2ccc(F)cc2F)c(O)c1 do in these assays?
RECQ1 helicase: -2%; BLM inh: -5%; L3MBTL1 block: 24%; APEX1 inh: 0%; GoLoco inh red: -7%; KDM4E inh: inconclusive

Results for O=C(NCCCc1nc2ccccc2n1Cc1ccc(Cl)cc1)C1CCCCC1 ?
BLM inh: -9%

Results for CCOc1ccc2nc(NC(=O)c3cc(=O)c4cc(C)cc(C)c4o3)sc2c1 ?
BLM inh: 0%

Results for CNC1=C(Br)C(=O)c2ccncc2C1=O ?
RECQ1 helicase: 0%; BLM inh: 14µM*; APEX1 inh: inconclusive; GoLoco inh red: 2%; KDM4E inh: 1%

Results for COc1ccc(OC)c(-c2noc(N3CCN(c4ccc(Cl)cc4)CC3)n2)c1 ?
BLM inh: -8%

Results for O=C(O)C(O)Cc1c[nH]c2ccccc12 (stereo not drawn) ?
RECQ1 helicase: 1%; BLM inh: -2%; L3MBTL1 block: 3%; APEX1 inh: 2%; GoLoco inh red: 5%; KDM4E inh: -5%

Results for COc1ccc(-c2nc3ccc(C(=O)NCC(OC)OC)cc3nc2-c2ccc(OC)cc2)cc1 ?
RECQ1 helicase: 22µM*; BLM inh: -12%; APEX1 inh: 13%; GoLoco inh red: -8%; KDM4E inh: inconclusive

Results for COc1cc(NC(=O)Cn2c(=O)n(CC(=O)NCCc3ccc(OC)c(OC)c3)c(=O)c3sccc32)cc(OC)c1 ?
BLM inh: -20%

How did O=C(CN1CCNCC1)NC1CCCCC1 do in these assays?
BLM inh: 4%

Results for CCOC(=O)c1c(-c2ccc(C)cc2)csc1NC(=O)CCN1CCOCC1 ?
RECQ1 helicase: -9%; BLM inh: -7%; L3MBTL1 block: -9%; APEX1 inh: 7%; GoLoco inh red: -4%; KDM4E inh: 32µM*

Results for COc1ccc(N2CCN(Cc3cc(OC)c(O)c([N+](=O)[O-])c3)CC2)cc1 ?
RECQ1 helicase: -1%; BLM inh: 2%; L3MBTL1 block: -6%; APEX1 inh: 2%; GoLoco inh red: 6%; KDM4E inh: 22µM*

Results for Cc1nnc(C)c2c(C)n(Cc3ccc4c(c3)OCO4)c(C)c12 ?
RECQ1 helicase: inactive; BLM inh: -3%; L3MBTL1 block: -13%; APEX1 inh: -1%; GoLoco inh red: 17%; KDM4E inh: 22µM*

Results for COC(=O)c1cc2oc3ccccc3c2n1Cc1nc(-c2cccc(C)c2)oc1C ?
BLM inh: -2%

How did N[C@@H](CSS(=O)(=O)O)C(=O)O do in these assays?
RECQ1 helicase: -6%; BLM inh: -4%; APEX1 inh: inconclusive; GoLoco inh red: 3%; KDM4E inh: inconclusive

What do the screens show for `COC(=O)C1=C(C(=O)OC)[C@@H]2N(C)c3ccccc3[C@@]23C[C@@H](C(=O)OC)N(S(=O)(=O)c2ccc([N+](=O)[O-])cc2)C3=N1`?
RECQ1 helicase: -16%[11.5 µM]; BLM inh: -5%[12.4 µM]; APEX1 inh: 20%[12.4 µM]; GoLoco inh red: 3%[14.2 µM]; KDM4E inh: -6%[11.4 µM]

What do the screens show for `Cc1ccc(CN(CC(=O)N/N=C/c2ccccc2[N+](=O)[O-])S(=O)(=O)c2ccc(C)cc2)cc1`?
RECQ1 helicase: 5%; BLM inh: -9%; APEX1 inh: 7%; GoLoco inh red: -10%; KDM4E inh: 8%

Results for N#Cc1c(-c2cccc(Br)c2)no[n+]1[O-] ?
APEX1 inh: -10%

What do the screens show for `O=C(O)CN(CC(=O)O)CC1=CC2C(=CC1=O)Oc1cc(O)c(CN(CC(=O)O)CC(=O)O)cc1C21OC(=O)c2ccccc21` (stereo not drawn)?
APEX1 inh: 13µM*

How did CN(C)c1ccc(NC(=S)c2ccccn2)cc1 do in these assays?
RECQ1 helicase: -7%; BLM inh: -1%; L3MBTL1 block: 32µM*; APEX1 inh: 2%; GoLoco inh red: -5%; KDM4E inh: 18µM*

Results for O=C(O)CN(CCN(CC(=O)O)CC(=O)O)CCN(CC(=O)O)CC(=O)O ?
RECQ1 helicase: -12%; BLM inh: -5%; APEX1 inh: 3%; GoLoco inh red: -5%; KDM4E inh: 6.3µM*!

What do the screens show for `Cc1cc(/C=N/n2c(COc3ccccc3)nc3ccccc3c2=O)c(O)c([N+](=O)[O-])c1`?
RECQ1 helicase: -4%; BLM inh: -10%; L3MBTL1 block: 5.6µM*; APEX1 inh: -4%; GoLoco inh red: 36%; KDM4E inh: inconclusive

What do the screens show for `O=C(c1ccc(-n2cccn2)cc1)N1CCc2c([nH]c3ccccc23)C1c1ccccn1` (stereo not drawn)?
RECQ1 helicase: 6%; BLM inh: 13µM*; L3MBTL1 block: -6%; APEX1 inh: 0%; GoLoco inh red: 11%; KDM4E inh: -16%

How did CCOC(=O)C1CCCN(S(=O)(=O)c2cc(-c3cc(C)no3)ccc2C)C1 (stereo not drawn) do in these assays?
BLM inh: -5%

How did COc1ccc2ccccc2c1/C=N/N1C(=O)CSC1=S do in these assays?
RECQ1 helicase: 28µM*; BLM inh: -13%; L3MBTL1 block: inconclusive; APEX1 inh: -6%; GoLoco inh red: 88%; KDM4E inh: -19%

How did COC(=O)CCC(=O)OC1(C)C(=O)C2=CN(CC3CC3)C(c3ccc(OC)cc3)=CC2=C(Br)C1=O (stereo not drawn) do in these assays?
RECQ1 helicase: 4%[11.5 µM]; BLM inh: -10%[12.4 µM]; APEX1 inh: inconclusive; GoLoco inh red: 23%[14.2 µM]; KDM4E inh: 13µM*

What do the screens show for `C[C@@H]1C/C=C/C=C/C=C/C=C/[C@H](O[C@@H]2O[C@H](C)[C@@H](O)[C@H](N)[C@@H]2O)C[C@@H]2O[C@](O)(C[C@@H](O)C[C@H]3O[C@@H]3/C=C/C(=O)O1)C[C@H](O)[C@H]2C(=O)O`?
APEX1 inh: 0%[21 µM]

How did CCCOc1ccc(C(=O)NC(=S)NNC(=O)c2c(-c3ccccc3)noc2C)cc1 do in these assays?
RECQ1 helicase: 0%; BLM inh: -9%; L3MBTL1 block: 1%; APEX1 inh: -4%; GoLoco inh red: 11%; KDM4E inh: 11µM*
